Unmarked numbers belong to inactive results.
Each compound was assayed on Pseudomonas aeruginosa PA14 wild type (assay: respiration area under curve with compound as sole nitrogen source, 24 h (OmniLog AUC (arbitrary units)); higher = more respiration / better utilisation as nitrogen source, active = 2000 or more).
Protocol: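 Biolog Phenotype MicroArray plates PM6-PM8: each di/tripeptide is the sole nitrogen source (IF-0 medium with succinate/ferric citrate and dye mix A). Tetrazolium reduction was read in the OmniLog every 15 min for 24 h at 37°C and summarised as area under the respiration curve (arbitrary units). The paper counts values below 2000 as no respiration and above 8000 as solid respiration. Replicate datasets are averaged.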
With `NC(N)=NCCC[C@H](NC(=O)[C@@H](N)CCCN=C(N)N)C(=O)O` (plate: PM6) the “respiration area under curve” value was 10100 (active).
With `CC(C)C[C@H](N)C(=O)N[C@@H](CCCN=C(N)N)C(=O)O` (plate: PM6) the “respiration area under curve” value was 10200 (active).
In the case of `CC(C)[C@H](NC(=O)[C@@H](N)Cc1ccccc1)C(=O)O` (plate: PM8), the “respiration area under curve” value is reported as 6870 (active).
For `N[C@@H](Cc1c[nH]c2ccccc12)C(=O)N[C@@H](CCC(=O)O)C(=O)O` (plate: PM7), the “respiration area under curve” value was 633.
For `NCC(=O)N[C@@H](Cc1ccc(O)cc1)C(=O)O` (plate: PM6), the “respiration area under curve” value was 2560 (active).
In the case of `CC(C)[C@H](NC(=O)[C@@H](N)CC(=O)O)C(=O)O` (plate: PM6), the “respiration area under curve” value is reported as 4290 (active).
In the case of `C[C@H](N)C(=O)N[C@@H](Cc1c[nH]c2ccccc12)C(=O)O` (plate: PM6), the “respiration area under curve” value is reported as 4490 (active).
`CC(C)C[C@H](NC(=O)[C@@H](N)Cc1c[nH]c2ccccc12)C(=O)O` (plate: PM7) was tested, and the “respiration area under curve” value was 3760 (active).
With `N[C@@H](CC(=O)O)C(=O)N[C@@H](CC(=O)O)C(=O)O` (plate: PM6) the “respiration area under curve” value was 119.
`CSCC[C@H](N)C(=O)NCC(=O)O` (plate: PM7) was tested, and the “respiration area under curve” value was 5050 (active).
In the case of `C[C@H](NC(=O)[C@@H](N)[C@@H](C)O)C(=O)O` (plate: PM7), the “respiration area under curve” value is reported as 10500 (active).
In the case of `CC(NC(=O)C(N)CC(=O)O)C(=O)O` (stereo not given) (plate: PM8), the “respiration area under curve” value is reported as 8830 (active).
For `CC(C)[C@H](N)C(=O)NCC(=O)O` (plate: PM7), the “respiration area under curve” value was 9460 (active).
With `CC(C)[C@H](N)C(=O)N[C@@H](CCC(=O)O)C(=O)O` (plate: PM8) the “respiration area under curve” value was 5380 (active).
With `N[C@@H](Cc1c[nH]c2ccccc12)C(=O)N[C@@H](CO)C(=O)O` (plate: PM7) the “respiration area under curve” value was 4810 (active).
For `N[C@@H](Cc1ccc(O)cc1)C(=O)N[C@@H](CCC(=O)O)C(=O)O` (plate: PM7), the “respiration area under curve” value was 4890 (active).
For `N[C@@H](CO)C(=O)N[C@@H](Cc1ccc(O)cc1)C(=O)O` (plate: PM7), the “respiration area under curve” value was 6130 (active).
`CSCC[C@H](N)C(=O)N1CCC[C@H]1C(=O)O` (plate: PM7) was tested, and the “respiration area under curve” value was 8120 (active).
With `CC(C)C[C@@H](N)C(=O)N[C@@H](Cc1ccc(O)cc1)C(=O)O` (plate: PM8) the “respiration area under curve” value was 36.8.
For `CC(C)[C@H](NC(=O)CN)C(=O)O` (plate: PM6), the “respiration area under curve” value was 4270 (active).
For `CC(C)C(N)C(=O)NC(CO)C(=O)O` (stereo not given) (plate: PM8), the “respiration area under curve” value was 9530 (active).
With `NCC(=O)NCC(=O)N[C@@H](Cc1ccccc1)C(=O)O` (plate: PM8) the “respiration area under curve” value was 9740 (active).
With `N[C@@H](CO)C(=O)N[C@@H](CC(=O)O)C(=O)O` (plate: PM8) the “respiration area under curve” value was 4090 (active).
`CC(C)C[C@H](N)C(=O)N[C@@H](CO)C(=O)O` (plate: PM7) was tested, and the “respiration area under curve” value was 13500 (active).
For `C[C@@H](O)[C@H](N)C(=O)N[C@@H](CCCN=C(N)N)C(=O)O` (plate: PM7), the “respiration area under curve” value was 15400 (active).
In the case of `NC(N)=NCCC[C@H](N)C(=O)N[C@@H](Cc1ccccc1)C(=O)O` (plate: PM6), the “respiration area under curve” value is reported as 9420 (active).
In the case of `CC[C@H](C)[C@H](NC(=O)[C@@H](N)Cc1ccccc1)C(=O)O` (plate: PM7), the “respiration area under curve” value is reported as 8390 (active).
`CC(C)C[C@H](N)C(=O)N1CCC[C@H]1C(=O)O` (plate: PM8) was tested, and the “respiration area under curve” value was 9370 (active).
For `CC(C)[C@H](NC(=O)[C@H](C)N)C(=O)O` (plate: PM8), the “respiration area under curve” value was 9240 (active).
For `N[C@@H](Cc1c[nH]c2ccccc12)C(=O)N[C@@H](CC(=O)O)C(=O)O` (plate: PM7), the “respiration area under curve” value was 446.
For `C[C@H](N)C(=O)N[C@@H](CC(N)=O)C(=O)O` (plate: PM6), the “respiration area under curve” value was 8960 (active).
For `CC(C)C[C@H](N)C(=O)NCC(=O)O` (plate: PM6), the “respiration area under curve” value was 8220 (active).
`C[C@H](N)C(=O)NCC(=O)O` (plate: PM6) was tested, and the “respiration area under curve” value was 8070 (active).
In the case of `N[C@@H](Cc1ccccc1)C(=O)N[C@@H](Cc1ccc(O)cc1)C(=O)O` (plate: PM8), the “respiration area under curve” value is reported as 2350 (active).
With `CC(C)C[C@H](N)C(=O)N[C@@H](C)C(=O)O` (plate: PM6) the “respiration area under curve” value was 9330 (active).
With `C[C@@H](O)[C@H](N)C(=O)N[C@@H](CO)C(=O)O` (plate: PM8) the “respiration area under curve” value was 7920 (active).
`C[C@H](N)C(=O)N[C@@H](CCCN=C(N)N)C(=O)O` (plate: PM6) was tested, and the “respiration area under curve” value was 10100 (active).
For `CC[C@H](C)[C@H](N)C(=O)N[C@@H](CCCN=C(N)N)C(=O)O` (plate: PM6), the “respiration area under curve” value was 9480 (active).
In the case of `CSCC[C@H](N)C(=O)N[C@@H](CCC(=O)O)C(=O)O` (plate: PM7), the “respiration area under curve” value is reported as 1960.
For `C[C@H](N)C(=O)N[C@H](C(=O)O)[C@@H](C)O` (plate: PM6), the “respiration area under curve” value was 6750 (active).
